Compound activity as filed in PubChem BioAssay.
The list is not random: actives were taken first. Their share in the collection is about 4.2%.
D1 ag – Allosteric Agonists of the Human D1 Dopamine Receptor: qHTS; HEK293 T-REx D1 cells, calcium flux, agonist mode; activation, % at 2 µM; D(1A) dopamine receptor (Homo sapiens), P21728; 360,000 tested, 1% active; in the data active means activation above about 30%; further: 0% is about no effect
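Agonism was scored from calcium flux recorded over 180 s (1 read/s) after pintool compound addition, following a 10-cycle baseline. Cells were inducible force-coupled HEK293 TREx D1, plated overnight at 30 C and loaded with no-wash calcium dye.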
TRPV1 potentiator – HTS Assay for Compounds that Act as Potentiators of the Vanilloid Receptor 1 | Transient receptor potential cation channel subfamily V member 1 (Homo sapiens), Q8NER1 | TRPV1-expressing cells, Fluo-8 calcium influx, capsaicin EC20 potentiation | potentiation, % at 8.33 µM | 320,000 tested, 0.02% active | AID 540277, 2011; in the data active means potentiation above about 80%; inconclusive means between about 30% and that limit; further: 0% is about no effect
Target sequence (Q8NER1 whole entry, looked up): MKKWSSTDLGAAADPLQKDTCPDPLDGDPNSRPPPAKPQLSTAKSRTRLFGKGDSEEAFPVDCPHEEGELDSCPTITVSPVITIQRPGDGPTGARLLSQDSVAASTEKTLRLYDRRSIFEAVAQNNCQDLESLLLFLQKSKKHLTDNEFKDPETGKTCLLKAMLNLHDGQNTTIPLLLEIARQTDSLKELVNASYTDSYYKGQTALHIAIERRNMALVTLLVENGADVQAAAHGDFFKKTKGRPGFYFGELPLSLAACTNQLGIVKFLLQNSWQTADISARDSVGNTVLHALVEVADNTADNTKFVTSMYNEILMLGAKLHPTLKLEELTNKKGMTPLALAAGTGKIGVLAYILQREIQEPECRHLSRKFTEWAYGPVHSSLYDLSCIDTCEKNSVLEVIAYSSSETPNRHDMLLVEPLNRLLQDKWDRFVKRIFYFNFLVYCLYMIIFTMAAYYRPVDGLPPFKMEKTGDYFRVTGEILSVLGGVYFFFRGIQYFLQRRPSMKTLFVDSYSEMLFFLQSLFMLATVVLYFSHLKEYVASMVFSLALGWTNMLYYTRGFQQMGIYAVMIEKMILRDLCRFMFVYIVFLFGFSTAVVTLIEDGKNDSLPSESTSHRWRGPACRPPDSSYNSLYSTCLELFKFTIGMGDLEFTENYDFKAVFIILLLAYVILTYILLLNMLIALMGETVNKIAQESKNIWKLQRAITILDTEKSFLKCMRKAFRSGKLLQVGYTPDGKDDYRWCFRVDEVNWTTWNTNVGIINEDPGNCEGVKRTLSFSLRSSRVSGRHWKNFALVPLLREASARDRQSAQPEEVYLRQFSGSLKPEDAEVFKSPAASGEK
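TRPV1-expressing cells were cultured overnight at 35.5C and loaded with Fluo-8 calcium dye for 40 to 90 min at room temperature. After a 10 s baseline, compound was added and calcium influx was read kinetically for 3 min (ex 480/em 520 nm).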
D1 antag – Antagonist of Human D 1 Dopamine Receptor: qHTS; D(1A) dopamine receptor (Homo sapiens), P21728; HEK293 TREx D1 cells, calcium flux, dopamine EC80; stronger effect = lower value; activity change, negative = inhibition, % at 10 µM; 360,000 tested, 3.2% active; AID 504652, 2011; in the data active means activity change below about -30%; further: on the % scale 0 is the no-effect control and ±100 the full control effect
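Calcium flux readout: force-coupled, inducible Hek293 Trex D1 line, cells induced overnight at 30 C with tetracycline, dye-loaded 30–90 min at RT. Antagonism scored against EC80 dopamine challenge given 180 s after compound.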
D1 potentiator – Potentiators of Human D1 Dopamine Receptor: qHTS; potentiation, % at 10 µM; HEK293 TREx D1 cells, calcium flux, dopamine EC20 potentiation; D(1A) dopamine receptor (Homo sapiens), P21728; 360,000 tested, 0.036% active; in the data active means potentiation above about 30%; further: 0% is about no effect
TRPV1 ag – HTS Assay for Compounds that Act as Agonists of the Vanilloid Receptor 1; Transient receptor potential cation channel subfamily V member 1 (Homo sapiens), Q8NER1; TRPV1-expressing cells, Fluo-8 calcium influx, agonist mode; activation, % at 8.33 µM; 320,000 tested, 0.19% active; AID 540275, 2011; in the data active means activation above about 80%; inconclusive means between about 30% and that limit; further: 0% is about no effect
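TRPV1-expressing cells were cultured overnight at 35.5C and loaded with Fluo-8 calcium dye for 40 to 90 min at room temperature. After a 10 s baseline, compound was added and calcium influx was read kinetically for 3 min (ex 480/em 520 nm).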
Starred values were filed as active, the others as inactive; ? = inconclusive; . = not tested or not shown; ! = not confirmed by another sample.

SMILES	D1 ag	TRPV1 potentiator	D1 antag	D1 potentiator	TRPV1 ag
Cc1cc(C)cc(NC(=O)c2ccc3oc(=O)c(S(=O)(=O)c4ccc(F)cc4)cc3c2)c1	2	.	-3	-2	.
O=S(=O)(c1ccc2ccccc2c1)N1CCN(Cc2ccccn2)CC1	51*	15	5	-1	-4
C=CCc1cc(F)c(S(=O)(=O)N2CCN(S(=O)(=O)c3ccc4c(c3)OCCO4)CC2)cc1F	2	.	-6	-1	.
O=C1/C(=C\c2ccco2)SC(=S)N1Cc1ccccc1	2	-7	-7	1	21
COc1cccc(CNC(=O)c2ccc(Cl)c(NC3=NC4CS(=O)(=O)CC4S3)c2)c1 (stereo unspecified)	1	12	-90*	3	0
O=S(=O)(NCc1nc2cccnc2n1Cc1ccccc1Cl)c1ccc2c(c1)CCCC2	5	.	-5	1	.
COc1ccc(/C(C)=N/Nc2nc(C)c(C(C)=O)s2)cc1	4	4	-33*	2	5
O=C(NCCCN1CCN(c2ccc(F)cc2)CC1)C1COc2ccccc2C1 (stereo unspecified)	11	.	-6	-5	.
CC(OC(=O)CCN=C1NS(=O)(=O)c2ccccc21)C(=O)Nc1ccccc1F (stereo unspecified)	9	23	1	2	-4
CC(=O)c1cc(-c2ccc(F)cc2)n(CCC(=O)NCc2ccccc2C)c1C	0	.	3	-4	.
Cc1cccc(S(=O)(=O)Nc2cccc(-c3ccc(N4CCCCC4)nn3)c2)c1	0	2	0	-2	?
Cc1cccc(NC(=S)NCCc2ccccc2)c1C	-2	3	9	-9	24
CCOCCCNCc1ccc(OCc2ccccc2Cl)cc1	36*	11	-13	0	-4
CCc1nnc(NC(=O)CSc2nc3c([nH]c4ccccc43)c(=O)n2-c2ccc(F)cc2)s1	0	.	-11	-4	.
Cn1ncc2c(Nc3cccc(C#N)c3)ncnc21	-4	.	-3	-2	.
CCOc1cccc(C(=O)Nc2cc(C)c(O)c(-c3nc4ncccc4o3)c2)c1	0	.	-4	-1	.
CC(C)c1ccc(Nc2c([N+](=O)[O-])c(=O)n(C)c3ccccc23)cc1	2	-3	-50*	-5	13
O=C1CCc2cc(S(=O)(=O)N3CCC(C(=O)NC4CCCC4)CC3)ccc2N1	0	?	-31*	-4	-1
Fc1cccc(Nc2cc(-n3cccn3)ncn2)c1	4	3	-45*	-6	?
CCCCN1C(=O)C(NC(=O)c2ccc(C(C)(C)C)cc2)(C(F)(F)F)C(C(=O)OC)=C1C (stereo unspecified)	58*	.	4	5	.
COc1ccc(COc2ncnc3ccc(Br)cc23)cc1F	4	0	19	32*	11
CC(NC(=O)CCCN1C(=O)c2ccccc2C1=O)c1ccc2c(c1)CCCC2 (stereo unspecified)	3	6	-40*	9	-5
CCCCNC(=O)CN1C(=O)c2cccnc2Sc2ccccc21	3	.	7	-5	.
COc1ccc(C(NC(=O)c2cccc(F)c2)c2ccccc2)cc1 (stereo unspecified)	12	-10	-31*	-6	12
O=C(c1cc(S(=O)(=O)N2CCCC2)c[nH]1)N1CCN(c2cccc(Cl)c2)CC1	-1	.	-19	-4	.
CC(=O)c1ccc(Nc2ncnc3c2oc2ccccc23)cc1	1	-11	0	-2	88*
Cc1[nH]c2ccccc2c1C(O)CN1CCN(c2cccc(C(F)(F)F)c2)CC1 (stereo unspecified)	31*	3	-59*	-15	-3
Cc1cc(Nc2ccccc2Cl)n2nc(-c3ccco3)nc2n1	0	.	0	0	.
Cc1ccc(C)c(OCCCNC2CCCC2)c1C	42*	9	-35*	-4	-5
